Assay results reported in the supplement of paper PMC7411054.
Structures can show the parent of a compound that is named as a salt.

What was measured:
Assay in all cases: lowest phenotypically active concentration; higher = less potent
Details in all cases: treatment time: 24 h
[1] = test system: A549-CANX-COX4
Method in brief: (§1)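 Phenotypic activity depended on meeting both a deviation and a reproducibility criterion. The fifteen gene-edited A549, HepG2 and WPMY1 reporter lines were treated at 0.3, 1, 3 or 9 µM for 24 h, four wells each, then imaged live with features normalised to solvent control wells. Deviation required ≥3 of 4 wells past the 95th percentile of control Euclidean distances, and reproducibility a median replicate Pearson correlation above the 95th percentile of non-replicates.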

[2] = test system: A549-TP53BP1-CLTA
Method in brief: as §1

[3] = test system: HepG2-CANX-COX4
Method in brief: as §1

[4] = test system: HepG2-GM130-SQSTM1
Method in brief: as §1

[5] = test system: HepG2-TP53BP1-CLTA
Method in brief: as §1

[6] = test system: HepG2-TUBA1B-RELA
Method in brief: as §1

[7] = test system: WPMY1-TP53BP1-CLTA
Method in brief: as §1

[8] = test system: WPMY1-TUBA1B-RELA
Method in brief: as §1

[9] = test system: A549-TUBA1B-RELA
Method in brief: as §1

[10] = test system: WPMY1-CANX-COX4
Method in brief: as §1

`CC(C)(C)c1cc(/C=C(\C#N)C(N)=S)cc(C(C)(C)C)c1O` was tested, and the “lowest phenotypically active concentration” value [1] was 9 µM, the “lowest phenotypically active concentration” value [2] was 9 µM and the “lowest phenotypically active concentration” value [3] was 9 µM. The “lowest phenotypically active concentration” value [4] was 9 µM, the “lowest phenotypically active concentration” value [5] was 9 µM and the “lowest phenotypically active concentration” value [6] was 9 µM. For the same molecule, the “lowest phenotypically active concentration” value [7] was 9 µM.
In the case of `Cc1c[nH]c2ncnc(-c3ccc(NC(=O)N(CCO)c4ccccc4)cc3)c12`, the “lowest phenotypically active concentration” value [8] is reported as 9 µM.
For `O=C1NCCCc2c1oc1ccc(O)cc21`, the “lowest phenotypically active concentration” value [3] was 9 µM, the “lowest phenotypically active concentration” value [6] was 9 µM and the “lowest phenotypically active concentration” value [8] was 9 µM.
`CCOC(=O)N1CCC(=C2c3ccc(Cl)cc3CCc3cccnc32)CC1` [loratadine] was tested, and the “lowest phenotypically active concentration” value [3] was 3 µM.
With `Cc1cccc(CN2CCN(C(c3ccccc3)c3ccc(Cl)cc3)CC2)c1` (centres undefined) [Meclizine dihydrochloride] the “lowest phenotypically active concentration” value [6] was 9 µM.
In the case of `O=c1cc(N2CCOCC2)oc2c(-c3ccccc3)cccc12`, the “lowest phenotypically active concentration” value [2] is reported as 9 µM, the “lowest phenotypically active concentration” value [9] is reported as 9 µM and the “lowest phenotypically active concentration” value [4] is reported as 9 µM. For the same molecule, the “lowest phenotypically active concentration” value [5] was 9 µM, the “lowest phenotypically active concentration” value [6] was 9 µM and the “lowest phenotypically active concentration” value [10] was 9 µM. For the same molecule, the “lowest phenotypically active concentration” value [7] was 9 µM.
For `O=C(O/N=C1\c2ccccc2-c2nc3ccccc3nc21)c1ccco1`, the “lowest phenotypically active concentration” value [10] was 9 µM, the “lowest phenotypically active concentration” value [7] was 9 µM and the “lowest phenotypically active concentration” value [8] was 3 µM.
For `O=c1c(-c2ccc(O)cc2)coc2cc(O)cc(O)c12` [Genistein], the “lowest phenotypically active concentration” value [2] was 9 µM, the “lowest phenotypically active concentration” value [9] was 9 µM and the “lowest phenotypically active concentration” value [10] was 9 µM. For the same molecule, the “lowest phenotypically active concentration” value [7] was 9 µM and the “lowest phenotypically active concentration” value [8] was 9 µM.
With `Nc1ncnc2c1nc(Br)n2[C@@H]1O[C@@H]2COP(=O)(O)O[C@H]2[C@H]1O` [8-Bromo-cAMP, sodium salt] the “lowest phenotypically active concentration” value [10] was 9 µM.
`COC(=O)C1=CO[C@@H](C)[C@H]2CN3CCc4c([nH]c5ccccc45)[C@@H]3C[C@H]12` [Ajmalicine hydrochloride] was tested, and the “lowest phenotypically active concentration” value [1] was 9 µM, the “lowest phenotypically active concentration” value [3] was 9 µM and the “lowest phenotypically active concentration” value [5] was 9 µM. For the same molecule, the “lowest phenotypically active concentration” value [10] was 9 µM.
For `Cc1cccc(C)c1OCC(C)N` (centres undefined) [mexiletine], the “lowest phenotypically active concentration” value [1] was ≤ 0.3 µM and the “lowest phenotypically active concentration” value [2] was ≤ 0.3 µM.
In the case of `Cc1cc2sc(NC(=O)Cc3ccccc3)nc2cc1Cl`, the “lowest phenotypically active concentration” value [9] is reported as 9 µM.
`CCCc1cc2c(N3CCN(C4=NCC(C)(C)S4)CC3)ncnc2s1` [MI 2 dihydrochloride] was tested, and the “lowest phenotypically active concentration” value [3] was 9 µM, the “lowest phenotypically active concentration” value [4] was 9 µM and the “lowest phenotypically active concentration” value [5] was 9 µM.
With `COc1cc(-c2cn(C)c(=O)c3cnccc23)c(OC)cc1CN(C)C` the “lowest phenotypically active concentration” value [2] was 9 µM, the “lowest phenotypically active concentration” value [4] was 9 µM and the “lowest phenotypically active concentration” value [6] was 9 µM. The “lowest phenotypically active concentration” value [8] was 9 µM.
`C[C@H](NC(=O)c1sccc1OCc1ccc(Cl)cc1)c1ccccc1` was tested, and the “lowest phenotypically active concentration” value [2] was 9 µM and the “lowest phenotypically active concentration” value [7] was 3 µM.
In the case of `COc1ccc(-n2c(SCCCN3C(=O)c4cccc5cccc(c45)C3=O)nnc2-c2ccncc2)cc1`, the “lowest phenotypically active concentration” value [9] is reported as 3 µM.
`CC(C)NCC(O)COc1ccc(CC(N)=O)cc1` (centres undefined) [atenolol-()] was tested, and the “lowest phenotypically active concentration” value [7] was 9 µM.
In the case of `O=C(O)COc1ccc(Br)cc1/C=C1\SC(=S)N(Cc2cccnc2)C1=O`, the “lowest phenotypically active concentration” value [4] is reported as 3 µM.
For `O=C(O)[C@H]1CCCC[C@H]1C(=O)N1CCc2ccccc2[C@H]1CN1C(=O)c2ccccc2C1=O`, the “lowest phenotypically active concentration” value [4] was 9 µM and the “lowest phenotypically active concentration” value [6] was 9 µM.
In the case of `Cc1cc(C(=O)Nc2cccc(C(=O)Nc3cccc(C(F)(F)F)c3)c2)on1`, the “lowest phenotypically active concentration” value [3] is reported as 1 µM.
`CCc1c(C(=O)Nc2cc(S(=O)(=O)N(CC)CC)ccc2O)[nH]c(C)c1C(C)=O` was tested, and the “lowest phenotypically active concentration” value [3] was 9 µM.
`Nc1nnc2[nH]c3ccccc3nc1-2` was tested, and the “lowest phenotypically active concentration” value [3] was 9 µM.
For `CC(C)N(CCCNC(=O)Nc1ccc(C(C)(C)C)cc1)C[C@H]1O[C@@H](n2cc(Br)c3c(N)ncnc32)[C@H](O)[C@@H]1O`, the “lowest phenotypically active concentration” value [2] was 3 µM, the “lowest phenotypically active concentration” value [3] was 9 µM and the “lowest phenotypically active concentration” value [4] was 3 µM. The “lowest phenotypically active concentration” value [5] was 1 µM, the “lowest phenotypically active concentration” value [6] was 9 µM and the “lowest phenotypically active concentration” value [10] was 3 µM. For the same molecule, the “lowest phenotypically active concentration” value [7] was 9 µM and the “lowest phenotypically active concentration” value [8] was 9 µM.
`Cc1cc(C)c(C)c(S(=O)(=O)Nc2ccc(N3CC[C@H](C(=O)O)C3)c3ccccc23)c1C` was tested, and the “lowest phenotypically active concentration” value [4] was 9 µM.
For `CC1(C)CCC(C)(C)c2cc(C(O)C(=O)Nc3ccc(C(=O)O)cc3F)ccc21` (centres undefined), the “lowest phenotypically active concentration” value [3] was 9 µM.
With `S=c1[nH]cnc2nc[nH]c12` [mercaptopurine] the “lowest phenotypically active concentration” value [3] was 9 µM, the “lowest phenotypically active concentration” value [6] was 9 µM and the “lowest phenotypically active concentration” value [10] was 9 µM. The “lowest phenotypically active concentration” value [8] was 9 µM.
In the case of `c1ccc(-c2n[nH]cc2-c2ccnc3ccccc23)nc1`, the “lowest phenotypically active concentration” value [9] is reported as 9 µM, the “lowest phenotypically active concentration” value [3] is reported as 9 µM and the “lowest phenotypically active concentration” value [4] is reported as 9 µM. The “lowest phenotypically active concentration” value [5] was 9 µM and the “lowest phenotypically active concentration” value [10] was 9 µM.
With `O=C(Nc1ccccc1)N1CCN(c2nc(-c3ccccc3)ns2)CC1` the “lowest phenotypically active concentration” value [3] was 9 µM, the “lowest phenotypically active concentration” value [5] was 9 µM and the “lowest phenotypically active concentration” value [6] was 9 µM.
For `O=C(/C=C/c1ccc(O)cc1)c1ccc(O)cc1O` [Isoliquiritigenin], the “lowest phenotypically active concentration” value [9] was 9 µM, the “lowest phenotypically active concentration” value [4] was 9 µM and the “lowest phenotypically active concentration” value [10] was 9 µM. The “lowest phenotypically active concentration” value [7] was 9 µM.
In the case of `O=C1NN(c2ccc(F)c(Cl)c2)C(=O)/C1=C\c1ccc([N+](=O)[O-])o1`, the “lowest phenotypically active concentration” value [10] is reported as 9 µM.
In the case of `COc1ccc(CC2c3cc(OC)c(OC)cc3CC[N+]2(C)CCC(=O)OCCCCCOC(=O)CC[N+]2(C)CCc3cc(OC)c(OC)cc3C2Cc2ccc(OC)c(OC)c2)cc1OC` (centres undefined) [Atracurium besilate], the “lowest phenotypically active concentration” value [3] is reported as 9 µM and the “lowest phenotypically active concentration” value [4] is reported as 3 µM.
In the case of `CC(C)[C@@H](C)/C=C/[C@@H](C)[C@H]1CC[C@H]2C3=CC=C4C[C@@H](O)CC[C@]4(C)[C@H]3CC[C@]12C` [Ergosterine], the “lowest phenotypically active concentration” value [9] is reported as 9 µM and the “lowest phenotypically active concentration” value [4] is reported as 9 µM.
